From PubChem BioAssay
Tau fil binding: tau filament binding. P10636. recombinant tau filaments, thioflavin S fluorescence, 15 h; filaments grown with octadecylsulfate alongside compound. Potency, µM (doses to about 57.1 µM), without a hit: at the highest dose activity change, negative = inhibition. actives 2% (n = 71,000). AID 596;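 further: on the % scale 0 is the no-effect control and ±100 the full control effect; actives lower thioflavin S fluorescence by blocking filaments or displacing dye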
Target sequence (P10636 whole entry, looked up): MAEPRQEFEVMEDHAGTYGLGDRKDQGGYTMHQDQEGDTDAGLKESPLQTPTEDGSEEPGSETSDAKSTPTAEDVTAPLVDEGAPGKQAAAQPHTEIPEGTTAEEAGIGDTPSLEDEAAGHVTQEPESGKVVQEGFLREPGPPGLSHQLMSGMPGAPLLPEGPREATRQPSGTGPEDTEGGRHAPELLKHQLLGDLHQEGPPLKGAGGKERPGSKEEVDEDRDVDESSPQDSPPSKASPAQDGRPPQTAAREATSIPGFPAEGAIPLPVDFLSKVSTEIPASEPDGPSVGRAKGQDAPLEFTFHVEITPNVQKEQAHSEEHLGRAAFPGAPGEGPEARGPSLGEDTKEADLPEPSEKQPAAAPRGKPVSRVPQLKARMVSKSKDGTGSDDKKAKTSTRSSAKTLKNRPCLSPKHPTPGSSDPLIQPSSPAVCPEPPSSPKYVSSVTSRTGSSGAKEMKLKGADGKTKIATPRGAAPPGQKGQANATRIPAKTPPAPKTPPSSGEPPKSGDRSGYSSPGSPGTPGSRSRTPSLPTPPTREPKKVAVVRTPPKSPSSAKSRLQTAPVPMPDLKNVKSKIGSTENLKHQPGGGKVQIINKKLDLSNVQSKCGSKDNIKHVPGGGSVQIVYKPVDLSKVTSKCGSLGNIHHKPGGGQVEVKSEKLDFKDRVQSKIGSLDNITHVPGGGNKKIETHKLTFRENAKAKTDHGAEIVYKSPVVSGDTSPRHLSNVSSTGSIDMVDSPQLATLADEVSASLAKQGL
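Quantitative HTS: thioflavine S signal from ODS-induced tau filaments, excited at 450 nm, emission 510 nm. Conditions: 1 uM tau, 30 uM ODS, 15 h at 37 C, pH 7.4.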
TSHR ag: activates the human thyroid stimulating hormone receptor. P16473. HEK293-CNG-TSHR cells (CNG channel as cAMP sensor), membrane potential dye, cAMP. Potency, µM (titrated, usually from 57.1 µM), inactives show top-dose activation, hits mostly activators. actives 0.48% (n = 73,000); active means well fitted activation curve with a large enough effect in the main read-out, with a control signal flat, not every such curve was filed as active; inconclusive means small, poorly fitted or top-dose-only effect, or a change in a side signal; inactive means no such curve, though single readings can be large or run the other way; % of control where 0% means no effect;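 further: the control signal comes from parental cells without the receptor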
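HEK 293 cells stably expressing TSHR and a cAMP-gated CNG channel; parental CNG-only cells as counterscreen. Cells preloaded 60 min with membrane potential dye plus 100 uM RO 20-1724, then compound 30 min; fluorescence read at 590 nm.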
ERK AVP block: blocks ERK signaling stimulated by vasopressin; HEK293-V1b, vasopressin-stimulated pERK AlphaScreen; Potency, µM (top dose mostly 57.5 µM), for the others: at the highest dose activity, negative = inhibition, usual class: inhibitors; actives 0.99% (n = 72,000); further: on the % scale 0 is the no-effect control and ±100 the full control effect; nearly all actives have a fitted effect of over 55% in size
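V1b-HEK293 cells; cpd 30 min 37C; 25 nM vasopressin 5 min; lyse 10 min; AlphaScreen beads 5 hr RT. Normalized to DMSO basal and 25 nM vasopressin; AC50 by Hill fit.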
CRE Fsk mod: alters forskolin-stimulated CRE reporter signaling in CHO cells. CHO CRE-bla reporter (cAMP response element driving beta-lactamase), forskolin EC10, beta-lactamase ratio. Potency, µM (series often up to 38.2 µM), inactives show at the highest dose activity change, negative = inhibition, usual class: activators. actives 2.5% (n = 71,000). AID 662; active means well fitted activation curve with a large enough effect in the signal ratio, with a control signal flat, not every such curve was filed as active; inconclusive means small, poorly fitted or top-dose-only effect, or effect the other way, or a change in a side signal; the % refers to the signal ratio; further: % of control where 0% means no effect
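AC50 values, positive or negative, reflect shifts in EC10 NKH 477-induced CRE-bla reporter activity in CHO cells. Incubation lasted 3 h at 37 °C before CCF4 substrate (2 h, room temperature) and ratiometric 460/530 nm reading.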
HEK293 cAMP ctrl: raises cAMP in parental HEK293 cells, TSHR agonist counter-screen | actives 2.5% (n = 73,000) | parental HEK293 CNG cAMP sensor, membrane potential fluorescence | Potency, µM (doses to about 57.1 µM), without a hit: at the top dose activation, most hits filed as activators | AID 938; further: % of control where 0% means no effect; nearly all actives have a fitted effect of over 55% in size
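Parental HEK 293 cells stably expressing a cAMP-gated CNG channel were loaded with membrane potential dye containing 100 uM RO 20-1724 for 60 min. Compound added for 30 min; depolarization read as fluorescence intensity at 590 nm.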
An asterisk follows results filed as active; i = inactive; ? = inconclusive; . = no result shown; [ ] = remark or other dose. The list is not random: actives were taken first. Their share in the collection is about 7.4%. Unless noted, the call rests on the fitted dose curve; in most records, active means well fitted curve in the direction sought with a large enough effect; inconclusive means small, poorly fitted or top-dose-only effect, or another doubt; inactive means no such curve, though single readings can be large; an effect the other way counts as inactive or inconclusive. Potency means the concentration at half of the fitted maximal effect.

SMILES | Tau fil binding | TSHR ag | ERK AVP block | CRE Fsk mod | HEK293 cAMP ctrl
CC(C)C12CN3CC(C(C)C)(CN(C1)C31C(=O)Nc3ccccc31)C2=O (configuration not stated) | 16µM* | 13% | -10% | -2% | 20%
COc1ccc(-c2cc([C@H](O)[C@@H]3CCCCN3)c3ccccc3n2)cc1 | -5%[11.4 µM] | 6%[11.4 µM] | 35%[11.5 µM] | -21%[7.6 µM] | 2%[11.4 µM]
CCOC(=O)c1ccccc1NC(=O)c1cccs1 | 6% | ? | 29% | ? | 25µM*
CCc1cc(-c2[nH]ncc2-c2ccc3c(c2)OCO3)c(O)cc1O | -21% | ? | ? | ? | 25µM*
O=S(=O)(O)c1cc(O)c2c(O)c(N=Nc3cccc4ccccc34)c(S(=O)(=O)O)cc2c1 | ? | -9%[11.4 µM] | ? | -14%[7.6 µM] | -5%[11.4 µM]
COc1ccc(C2=NOC(C(=O)Nc3ccc(C)cc3)C2)cc1OC (configuration not stated) | -2% | 2% | ? | ? | 5%
COCCn1c(-c2ccc(Cl)cc2)cnc1SCC(=O)NCc1cccs1 | -6% | ? | -20% | 4% | 10µM*
O=C(Nc1ccc2c(c1)OCO2)c1nn(-c2ccccc2)c(=O)c2ccccc12 | 22% | ? | -3% | 13% | 25µM*
COc1cccc(-c2nc(NCc3cnc(C)cn3)c3ccccc3n2)c1 | -5% | 9% | -12% | 13µM* | -2%
COc1ccc(OC)c(C(C(=O)NCc2ccco2)N(C(=O)Cn2nnc3ccccc32)C(C)C)c1 (configuration not stated) | 4% | ? | 10% | ? | 16µM*
COc1ccc(-c2nnc3ccc(SCC(=O)N4CCN(c5ccccc5)CC4)nn23)cc1 | -14% | -1%[11.4 µM] | 2% | 7% | 7%
COc1ccc(CNC(=O)C(c2ccco2)N(Cc2cccs2)C(=O)Cc2cccs2)cc1 (configuration not stated) | 7% | ? | -18% | -2% | 20µM*
CC(C)C(=O)Nc1ccc(N2CCN(S(C)(=O)=O)CC2)cc1 | -8% | 5%[11.4 µM] | 6% | -12% | 0%
COc1ccc(CCNc2nnc(Sc3nnnn3-c3ccccc3)s2)cc1OC | -3% | 3% | ? | 10µM* | 7%
Nc1nc(N)c2nn(-c3ccc(C(=O)O)cc3)nc2n1 | -1%[11.4 µM] | -2%[11.4 µM] | 4%[11.5 µM] | -3%[7.6 µM] | -2%[11.4 µM]
c1ccc(Nc2ccccc2Nc2ccccn2)nc1 | 37% | 3% | -27% | 1% | 1%
CN(C)c1ccc(-c2nccc(Nc3ccc(F)cc3)n2)cc1 | 86% | 0% | ? | ? | -12%
Cn1c(=S)c2[nH]c(SCc3cccnc3)nc2n(C)c1=O | 6%[11.4 µM] | 1%[11.4 µM] | -15%[11.5 µM] | 4%[7.6 µM] | -5%[11.4 µM]
CNc1nc(-c2cccnc2)nc2ccccc12 | -4% | 1% | -26% | ? | -8%
O=c1c2c3c(sc2ncn1/N=C/c1ccco1)CCCC3 | 22% | 4% | -18% | 21% | 14%
[Cu].[O-]/N=C1/C(=[OH+])Nc2ccccc21.[O-]Nc1c(O)[nH]c2ccccc12 | -13%[11.4 µM] | -3%[11.4 µM] | 7%[11.5 µM] | 3%[7.6 µM] | -1%[11.4 µM]
CC(=O)[C@]1(O)CC[C@@H]2[C@H]3C[C@@H](C)C4=CC(=O)CC[C@@]4(C)[C@H]3[C@@H](O)C[C@]21C | 10%[11.4 µM] | ? | 10%[11.5 µM] | 4%[7.6 µM] | ?
Cc1ccc(-c2nnc(N3CCN(C(=O)c4ccco4)CC3)c3ccccc23)cc1 | 13% | -6% | 25µM* | -1% | 1%
COc1ccc(C(C(=O)NC2CCCCC2)N(CC2CCCO2)C(=O)CNC(=O)c2ccco2)cc1 (configuration not stated) | 1% | 9% | -11% | -4% | 6%
CN(C)CCCN=c1c2ccccc2n(C)c2[nH]c(=O)n(C)c(=O)c12 | -2%[11.4 µM] | 2%[11.4 µM] | 17%[11.5 µM] | 22%[7.6 µM] | -4%[11.4 µM]
SMILES | Tau fil binding | TSHR ag | ERK AVP block | CRE Fsk mod | HEK293 cAMP ctrl
COc1ccc(-c2cc(C(F)F)n3ncc(C(=O)NCCCN4CCCC4=O)c3n2)cc1 | ? | . | ? | ? | 5%
O=C1c2c(O)ccc([N+](=O)[O-])c2C(=O)c2c([N+](=O)[O-])ccc(O)c21 | 0.2µM* | ? | -9% | ? | -118%
COc1ccc(C2=NOC(C(=O)NCc3ccc(F)cc3)C2)cc1OC (configuration not stated) | 0% | 21% | ? | 13µM* | 25%
COC(=O)C1=C(C)NC(C)=C(C(=O)OC)C1c1cc2cc(C)ccc2[nH]c1=O | 6% | 5% | -5% | -6% | 3%
Cc1ccc(OCC(=O)N2CCCCC2)c(Br)c1 | -11% | ? | 9% | 6% | ?
CSc1c(C#N)c(N)c(C#N)c2c1COC(C)(C)C2 | -5% | 14% | -26% | 4µM* | 21%
COc1ccc(CCNc2nc(-c3sc(N)nc3C)cs2)cc1OC | 16µM* | -8% | ? | ? | -11%
O=c1[nH]c2ccccc2c2nc3ccccn3c12 | -2% | -2% | -24% | 10µM* | 0%
COc1ccc(-c2csc(N3CCN(C(=O)c4ccco4)CC3)n2)cc1 | 12% | 6% | 10µM* | ? | 4%
CN1CCN(c2ncc3nc(-c4cccc(C#N)c4)c(=O)n(Cc4ccc(F)cc4)c3n2)CC1 | ? | -10% | -22% | ? | -25%
OCC(O)CN1CCN(c2ccccc2)CC1 (configuration not stated) | . | . | 10% | . | .
CCOCCCNc1ncnc2c1[nH]c1ccccc12 | -17% | ? | 40µM* | 3% | ?
COc1ccc(-c2cc(-c3ccccc3O)[nH]n2)cc1OC | 90% | 5% | ? | ? | 5%
N#Cc1c(/N=C/c2ccco2)sc2c1CCCCC2 | 16µM* | 14% | ? | 16% | 12%
Cc1ccc(C(=O)N2CCN(c3ccccc3)CC2)cc1C | -14% | ? | 52% | 0% | 25µM*
Nc1ccc2nn(-c3cccc4ccccc34)nc2c1 | . | -1% | . | . | -6%
CCn1c(SCc2ccc(C#N)cc2)nnc1-c1ccc(S(=O)(=O)N2CCCCC2)cc1 | -4% | 4% | 25µM* | -4% | 20%
COc1cc(OC)c(-c2nn3c(-c4ccco4)nnc3s2)cc1OC | 61% | 2% | ? | 3.2µM* | -2%
